Experimental data as given in ChEMBL document CHEMBL3433997, “St. Jude Leishmania screening dataset” (2016).

Key:
Assay type in all cases: functional
[1] = biological target: Solute carrier family 2, facilitated glucose transporter member 1 (Homo sapiens) (UniProt P11166); assay: ST_JUDE_LEISH: Cytotoxicity at 2uM final concentration against transgenic Leishmania Mexicana promastigotes LmGLUT1 that are glucose transport deficient and complemented with the human glucose transporter GLUT1. Activity is measured by DNA content using SYBR green in vitro
Sequence of Solute carrier family 2, facilitated glucose transporter member 1 (Homo sapiens) (P11166 whole entry): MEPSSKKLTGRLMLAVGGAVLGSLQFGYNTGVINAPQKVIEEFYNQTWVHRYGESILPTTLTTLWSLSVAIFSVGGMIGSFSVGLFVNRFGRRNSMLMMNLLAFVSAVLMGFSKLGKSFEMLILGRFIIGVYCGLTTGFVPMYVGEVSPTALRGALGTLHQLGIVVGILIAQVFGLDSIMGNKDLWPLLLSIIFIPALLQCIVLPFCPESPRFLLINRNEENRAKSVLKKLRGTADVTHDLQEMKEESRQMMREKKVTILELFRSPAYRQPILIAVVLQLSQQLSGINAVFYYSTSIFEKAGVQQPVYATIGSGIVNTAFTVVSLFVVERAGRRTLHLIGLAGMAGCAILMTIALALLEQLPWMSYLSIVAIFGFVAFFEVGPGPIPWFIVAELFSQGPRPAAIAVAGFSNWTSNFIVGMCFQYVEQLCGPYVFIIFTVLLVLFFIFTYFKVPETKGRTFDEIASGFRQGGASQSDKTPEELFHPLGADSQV

[2] = biological target: Hexose transporter 1 (Plasmodium falciparum) (UniProt O97467); assay: ST_JUDE_LEISH: Cytotoxicity at 2uM final concentration against transgenic Leishmania Mexicana promastigotes LmPfHT that are glucose transport deficient and complemented with the Plasmodium falciparum hexose transporter. Activity is measured by DNA content using SYBR green in vitro
[3] = biological target: Glucose transporter (Leishmania mexicana) (UniProt O61059); assay: ST_JUDE_LEISH: Cytotoxicity at 2uM final concentration against transgenic Leishmania Mexicana promastigotes LmGT2 that are glucose transport deficient and complemented with the L. Mexicana glucose transporter 2. Activity is measured by DNA content using SYBR green in vitro

Compound | inhibition [1] [%] | inhibition [2] [%] | inhibition [3] [%]
N#Cc1ccc(N2CCN(Cc3cccc(-c4ccc(-c5nc6ccccc6[nH]5)cc4)c3)CC2)nc1 | 6.09 | 3.68 | -0.67
O=C(Nc1ccc2nccc(N3CCN4CCC[C@H]4C3)c2c1)c1ccc(Cl)c(Cl)c1 | 1.13 | 1.72 | -1.03
Cc1[nH]c(C)c(-c2ccc(-c3ccc4c(c3)OCO4)nc2)c(=O)c1Br | 0.29 | 1.09 | 0.07
O=C(NCCCCCN1CCC(c2c[nH]c3ccccc23)C1)Nc1ccc(Cl)c(Cl)c1 (stereo not given) | 3.7 | 3.21 | 2.22
C=CCOC(=O)N1CCC(CNCc2ccc(-c3cccc(-c4nc5cccc(C)c5[nH]4)c3)cc2)C1 (stereo not given) | -0.46 | -0.4 | -2.77
FC(F)(F)c1cccc(CNC2CCN(CC3CCCCC3)CC2)c1 | 5.19 | 4.53 | 3.27
CC(C)(C)c1ccc2[nH]c(-c3ccc(/C=C/C(=O)NCc4ccc(Cl)c(Cl)c4)cc3)nc2c1 | 6 | 6.31 | 1.89
CCC(CC)(Cc1ccccc1)NC(=O)[C@H](CC(C)C)Nc1ccc(C#N)c2ccccc12 | 13.3 | 10.4 | 10.7
CC(=O)Nc1ccc(C2NC(=O)NC(c3ccccc3)=C2c2nc3ccccc3s2)cc1 (stereo not given) | 3.15 | 0.83 | 2.69
c1ccc2c(NCCCCCCCNc3ccnc4ccccc34)ccnc2c1 | 13.5 | 13.3 | 12.9
Cc1cccc2nc(-c3ccc(-c4ccc(CN5CCCCC5)cc4)s3)[nH]c12 | 4.61 | 2.36 | 3.32
CC(C)=CCN1CCC(C(=O)Nc2ccc(-c3nc4ccccc4[nH]3)cc2)CC1 | 5.64 | 5.1 | 6.97
Oc1ccc2c(c1NCC1CCCCC1)CCCC2 | 2.5 | 2.89 | 1.57
COCC(=O)Nc1nc2ccccc2[nH]1 | 2.56 | 2.67 | 2.36
COc1cccc(Nc2nc(C)cc(NC3CCN(Cc4ccccc4)CC3)n2)c1 | 5.81 | 3.9 | 0.8
